Source: PubChem BioAssay (NCATS)
Records with an inconclusive call do not appear. Where a call stands in place of a potency, no number is given. Unmarked numbers belong to inactive results. Calls of active or inactive are those of the source. The call rests on the fitted dose curve; in most records, active means well fitted inhibition curve with a large enough effect; inconclusive means small, poorly fitted or top-dose-only effect; inactive means no such curve, though single readings can be large or run the other way.

target: Rap guanine nucleotide exchange factor 3 (Homo sapiens) (UniProt O95398); assay: Counterscreen qHTS for antagonist of cAMP-regulated guanine nucleotide exchange factor 3 (EPAC1) (AID 1645888); details: Rap1B-BODIPY-GDP nucleotide exchange, fluorescence; series mostly up to 154 µM;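 further: fluorescence loss as bound BODIPY-GDP is released from Rap1B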
Sequence (O95398 whole entry, looked up): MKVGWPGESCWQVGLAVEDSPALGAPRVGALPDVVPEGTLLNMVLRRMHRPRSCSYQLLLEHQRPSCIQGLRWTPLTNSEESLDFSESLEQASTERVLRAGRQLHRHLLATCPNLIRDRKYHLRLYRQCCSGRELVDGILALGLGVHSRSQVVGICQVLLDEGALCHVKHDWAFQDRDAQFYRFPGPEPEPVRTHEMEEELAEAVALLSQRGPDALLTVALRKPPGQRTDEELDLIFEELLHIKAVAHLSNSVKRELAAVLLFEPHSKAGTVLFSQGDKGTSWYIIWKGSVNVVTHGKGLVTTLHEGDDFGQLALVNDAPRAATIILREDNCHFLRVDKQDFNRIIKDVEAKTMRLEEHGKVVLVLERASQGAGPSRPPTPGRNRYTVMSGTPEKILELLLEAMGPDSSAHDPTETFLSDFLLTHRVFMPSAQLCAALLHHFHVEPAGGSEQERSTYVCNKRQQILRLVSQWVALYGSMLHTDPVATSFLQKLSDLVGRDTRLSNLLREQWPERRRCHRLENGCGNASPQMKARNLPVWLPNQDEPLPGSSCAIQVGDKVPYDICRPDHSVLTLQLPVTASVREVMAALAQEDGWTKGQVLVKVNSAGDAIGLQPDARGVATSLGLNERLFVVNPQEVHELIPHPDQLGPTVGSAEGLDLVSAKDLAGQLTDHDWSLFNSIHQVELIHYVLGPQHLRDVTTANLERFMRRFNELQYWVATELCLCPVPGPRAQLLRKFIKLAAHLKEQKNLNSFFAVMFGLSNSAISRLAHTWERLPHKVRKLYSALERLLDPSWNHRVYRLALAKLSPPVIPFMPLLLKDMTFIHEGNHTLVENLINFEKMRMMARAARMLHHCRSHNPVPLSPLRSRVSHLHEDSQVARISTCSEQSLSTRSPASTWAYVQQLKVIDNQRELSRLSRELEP
Method in brief: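 Rap1B-BODIPY-GDP 250 nM + GDP 50 uM; cpds 7-pt, final 9.74 nM–152 uM (activator mode) or from 7.32 nM upwards (inhibitor mode); RT; FI 480/540 nm at 5 and 30 min, then ± cAMP, reread.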

Row | Structure (SMILES) | activity change, negative = inhibition | Potency
1 | Cc1nc2ccccc2c(=O)n1N(c1ccccc1)c1ccccc1 | 9.75% [at 30.8 µM] | 
2 | COc1ccc(C(=O)N/N=C/c2ccc3cccc(OCc4ccccc4)c3n2)cc1 |  | inactive
3 | O=C(O)CSc1cc(NS(=O)(=O)c2ccc(Cl)cc2)c2ccccc2c1O |  | inactive
4 | CSc1nc(C)cc(C)c1S(=O)(=O)c1ccccc1C | -5.37% [at 30.8 µM] | 
5 | O=C(Nc1sc2c(c1C(=O)O)CCC2)c1ccccc1F |  | inactive
6 | COc1cc(/C=C2\C(=O)N(c3cccc(C(=O)O)c3)N=C2C)ccc1OCc1ccccc1 |  | inactive
7 | Cc1ccc(CNc2cc(C)nc3nc(-c4cccc(C)c4)nn23)cc1 |  | inactive
8 | COc1cc(OC)c2c(-c3ccccc3)cc(=O)oc2c1C(CC(=O)N1CCOCC1)c1ccc2c(c1)OCO2 (stereo not given) | -9.45% [at 30.8 µM] | 
9 | CC(=O)C1C(=O)C=C(c2cccs2)CC1c1ccccc1 (stereo not given) | 2.3% [at 30.8 µM] | 
10 | CC(=O)NC(c1ccccc1)c1nc(-c2cccs2)cs1 (stereo not given) |  | inactive
11 | O=[N+]([O-])c1ccccc1O[C@@H]1O[C@H](CO)[C@H](O)[C@H](O)[C@H]1O |  | inactive
12 | Cc1nn(-c2ccccc2)c(Cl)c1/C=N/Nc1ccc(S(=O)(=O)Nc2ccccc2C(=O)O)cc1[N+](=O)[O-] |  | inactive
13 | CC(C)=CCc1c(O)cc2oc3c(CC=C(C)C)c(O)c(O)c(CC=C(C)C)c3c(=O)c2c1O |  | inactive
14 | CCCCCCc1cc2cc(-c3nnc(-c4ccc(C)cc4)o3)c(=O)oc2cc1O |  | inactive
15 | CCOC(=O)C1Nc2c(F)cc(C)cc2C2c3ccccc3CC12 (stereo not given) |  | inactive
16 | O=C1CC2(CCCCC2)Oc2ccc(F)cc21 |  | inactive
17 | O=C(Cc1ccccc1Cl)Nc1ccc(S(=O)(=O)N2CCOCC2)cc1 |  | inactive
18 | Cc1ccc(CC#N)c(-c2c(CC#N)ccc(C)c2C)c1C |  | inactive
19 | COC(C(=O)Nc1ccc(Br)cc1F)c1ccccc1 (stereo not given) |  | inactive
20 | O=C(Cc1c(Cl)cccc1Cl)Nc1ccc(S(=O)(=O)Nc2ncccn2)cc1 |  | inactive

Row | Structure (SMILES) | activity change, negative = inhibition | Potency
21 | O=C1ON=C(c2ccccc2)/C1=C/c1ccc(-c2ccccc2[N+](=O)[O-])o1 |  | inactive
22 | CC(=O)N1CCc2c(sc(NC(=O)CS(=O)(=O)c3ccc(F)cc3)c2C(N)=O)C1 |  | inactive
23 | CCN(CC1COc2ccccc2O1)C(=O)CN1C(=O)NC(C)(c2ccc(C)cc2)C1=O (stereo not given) |  | inactive
24 | O=C(Cn1cnc2c(nnn2Cc2ccccc2)c1=O)N1CCN(c2ccccc2)CC1 |  | inactive
25 | CCCCn1nnnc1C(c1ccccc1)N1CCN(c2ccc(F)cc2)CC1 (stereo not given) |  | inactive
26 | COC(=O)C1=CN(Cc2cccs2)C=C(C(=O)OC)C1c1cccc(O)c1 |  | inactive
27 | O=C(Nc1cccc(Cl)c1N1CCOCC1)c1cccs1 |  | inactive
28 | Cc1nc2sc(C(c3cccs3)N3CCN(C(=O)c4ccco4)CC3)c(O)n2n1 (stereo not given) |  | inactive
29 | COC(=O)/C(=C/Nc1ccc(O)cc1)[N+](=O)[O-] |  | inactive
30 | COc1ccc(C2=CC(=O)OC3(CCCCC3)O2)cc1 | -23.4% [at 30.8 µM] | 
31 | O=C(CSc1nc2nn(-c3ccccc3)c(=O)c-2c2n1CCCCC2)c1ccc(O)c(O)c1 |  | inactive
32 | O=C(O)c1ccc(/C=N/Nc2cccc(C(F)(F)F)c2)cc1 |  | inactive
33 | COc1ccc(NC(=O)c2cc(-c3ccco3)nc3ccccc23)cc1S(=O)(=O)N1CCOCC1 |  | inactive
34 | COc1cc(/C=C2\C(=N)N3N=C(S(C)(=O)=O)SC3=NC2=O)ccc1OS(=O)(=O)c1ccc(C)cc1 |  | inactive
35 | CCn1c(O)c(/C=N/NC(=O)c2ccncc2)c(=O)n(CC)c1=S |  | inactive
36 | O=C(Nc1ccc2nc3n(c(=O)c2c1)CCCCC3)c1c(F)ccc([N+](=O)[O-])c1F |  | inactive
37 | O=C(COc1ccccc1Cl)Nc1ccc(C(=O)c2ccc(C(=O)O)cc2)cc1 |  | inactive
38 | COc1ccc(/C=C2\N=C(SC)N(c3ccccc3OC)C2=O)cc1 | -8.08% [at 30.8 µM] | 
39 | Nc1[nH]n2c(=O)cc(-c3ccccc3)nc2c1N=Nc1ccc(S(N)(=O)=O)cc1 |  | inactive
40 | CC1=CC(C)(C)N(C(=O)c2ccc(F)cc2)c2cc3c(cc21)OCO3 |  | inactive
